# Measured values taken from PubChem BioAssay.
# Values joined by “and” are separate entries in the source; they are usually repeats but may differ in a detail not shown here. Identical values can stand only once. Active and inactive are the calls of the source.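 How the source made its calls, unless noted: active means compounds whose cell count with miR-34 switched on is under 0.7 times the count with it off; inactive means the rest.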
# Legend:
# [1] = Wnt pathway potentiators raising nuclear beta-catenin – imaging, WNT3A-conditioned medium, mouse C2C12, NPC library, primary screen (AID 1117326; in the data active means nuclear beta-catenin stimulation mostly above about 4.2%, no sharp cut-off; inactive means mostly below about 10%); conditions: stronger effect = higher value
# [2] = stimulators of insulin release from INS-1E, primary screen, cell-based, 5 mM glucose, NPC library (AID 1117329;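 active means compound raises insulin release from rat beta cells at 5 mM glucose, no numeric limit stated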); conditions: rat INS-1E insulin secretion, at 10 µM, stronger effect = higher value
# [3] = growth inhibition of GSK3B-pretreated HCT116 cells – cell-based, CellTiter-Glo, 0.2 to 20 µM (AID 1117336;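 active means compounds lowering colon cancer cell viability after pretreatment blocking the GSK3B kinase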); conditions: HCT116 viability after GSK3B inhibitor, at 20 µM, stronger effect = higher value
# [4] = inhibition of endothelial tube formation, primary screen, imaging, VEGF stimulated, CD31 staining, tube area, NPC library (AID 1117340;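 active means compound that reduces growth-factor-driven endothelial tube area in a mixed cell culture, no cutoff stated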); conditions: VEGF-stimulated ADSC/ECFC co-culture, at 10 µM, stronger effect = higher value
# [5] = GLP1 release stimulators, primary, NCI-H716, NPC library (AID 1117341;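 active means compound raises GLP1 secretion from the human gut endocrine cells, with no numeric limit stated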); conditions: NCI-H716 cells, at 10 µM, stronger effect = higher value
# [6] = HCT116 colon cancer cell growth inhibition, primary screen, CellTiter-Glo luminescence, NPC library (AID 1117342;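 active means compounds that lower survival of HCT116 colon cancer cells in the luminescence readout, no numeric limit stated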); conditions: at 20 µM (top of the series)
# [7] = reduced SW480 viability measured with CellTiter-Glo, NPC library, primary (AID 1117343;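 active means compounds that lower viability of the colon cancer cells in the luminescence readout, with no numeric limit stated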); conditions: CellTiter-Glo luminescence; at 20 µM (top of the series) unless noted
# [8] = NPC library primary testing for decreased DLD-1 cell viability via CellTiter-Glo (AID 1117346;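 active means compounds that lower survival of DLD-1 colon cancer cells in the luminescence readout, no cutoff given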); conditions: DLD-1 viability, CellTiter-Glo luminescence; at 20 µM (top of the series)
# [9] = EMT-state selective cytotoxicity in co-culture – imaging, PC-3E GFP, TEM4-18 mCherry, primary screen (AID 1345086;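 active means compounds killing one labelled cell type while sparing the other, by normalised counts and ratio limits, not self-fluorescent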;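 on all read-outs here: cells exposed to compound for 72 h before imaging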;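 on red/green cell ratio (normalised): normalised mesenchymal count divided by normalised epithelial count so high means epithelial killing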); conditions: PC-3E GFP / TEM4-18 mCherry co-culture, imaging cell counts, at 1 µM; for red/green cell ratio (normalised): actives lie on both sides, counts scaled to control wells, 1 = unselective
# [10] = viability loss with induced miR-34 in A549 – imaging, A549 dox-inducible miR-34, nuclei and caspase counts, primary screen (AID 1347080); conditions: A549 miR-34 inducible, Hoechst nuclei count, 48 h
# [11] = MELAS cybrid and Rieske KO viability enhancers – cell-based, MELAS cybrids, Rieske KO mouse fibroblasts, CellTiter-Glo, primary screen (AID 1508586;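 active means mean z-score across replicates of 1.96 or higher in either the MELAS or the Rieske mutant cell line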;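 further: z relative to plate mean and SD of compound and empty wells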); conditions: low glucose
# [12] = target: NAD(+) hydrolase SARM1 (Homo sapiens) (UniProt Q6SZW1); experiment: blocking NAD cleavage by SARM1 SAM-TIR – cell lysate, NAD-Glo luminescence (AID 1508614;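 active means compound whose remaining NAD level is above about 45 nM, limit read from the data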); conditions: SAM-TIR HEK293T lysate NADase, at 1 µM, stronger effect = higher value
# [13] = P. berghei load reduction in hepatocytes – cell-based, HepG2, luciferase luminescence, HepG2 viability, primary screen (AID 624349; in the data active means parasite load remaining mostly below about 12%, no sharp cut-off; inactive means mostly above about 10%;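 further: 100% = mean of DMSO negative control wells on the same plate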); conditions: P. berghei liver stage in HepG2, luciferase luminescence, concentration not given here; parasite load remaining: stronger effect = lower value; viability: measured here: HepG2 viability without parasites
# [14] = compounds altering viability of human ES cells (AID 493140; call rule not given here;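 further: cells exposed to compounds for four days before counting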); conditions: human embryonic stem cell survival screen; stronger effect = higher value
# [15] = measured here: epithelial PC-3E GFP cell survival
# [16] = measured here: mesenchymal TEM4-18 mCherry cell survival
# [17] = stronger effect = lower value, cell number ratio, induced over uninduced
# [18] = measured here: relative caspase fold change +Dox/-Dox
# [19] = measured here: total cells with miR-34 induction, stronger effect = lower value
# [20] = measured here: total cells without miR-34 induction
# [21] = MELAS cybrid survival, CellTiter-Glo 48 h, stronger effect = higher value
# [22] = Rieske KO mouse fibroblast survival, CellTiter-Glo 72 h
# Chain of NAD(+) hydrolase SARM1 (Homo sapiens) (Q6SZW1 whole entry, looked up): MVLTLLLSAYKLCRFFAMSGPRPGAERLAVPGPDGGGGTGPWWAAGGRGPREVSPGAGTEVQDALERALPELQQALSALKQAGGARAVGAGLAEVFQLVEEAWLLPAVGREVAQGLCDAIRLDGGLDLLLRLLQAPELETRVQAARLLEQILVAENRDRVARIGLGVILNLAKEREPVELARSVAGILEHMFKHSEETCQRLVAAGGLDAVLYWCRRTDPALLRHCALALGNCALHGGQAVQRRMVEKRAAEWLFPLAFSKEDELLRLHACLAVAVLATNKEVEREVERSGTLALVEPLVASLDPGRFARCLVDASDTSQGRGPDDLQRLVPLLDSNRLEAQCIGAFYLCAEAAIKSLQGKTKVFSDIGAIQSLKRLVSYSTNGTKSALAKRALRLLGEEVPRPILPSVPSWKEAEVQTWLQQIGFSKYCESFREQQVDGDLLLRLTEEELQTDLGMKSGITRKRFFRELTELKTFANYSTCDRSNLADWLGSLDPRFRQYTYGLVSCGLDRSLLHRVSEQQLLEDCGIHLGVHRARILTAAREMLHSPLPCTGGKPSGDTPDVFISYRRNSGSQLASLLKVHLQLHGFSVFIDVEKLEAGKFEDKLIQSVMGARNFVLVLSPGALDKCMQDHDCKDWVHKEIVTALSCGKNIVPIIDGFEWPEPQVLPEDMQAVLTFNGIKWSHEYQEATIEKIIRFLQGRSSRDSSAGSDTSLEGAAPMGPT
compound,measurement,setting,value
CN1C(CCl)Nc2cc(Cl)c(S(N)(=O)=O)cc2S1(=O)=O (configuration not stated),nuclear beta-catenin stimulation,[1]; at 10 µM,-0.9% (inactive)
same,nuclear beta-catenin stimulation,"[1]; stimulation, at 2 µM",1.3%
same,insulin secretion stimulation,[2],2.3% (inactive)
same,viability decrease,[3],0.4% (inactive)
same,tube area decrease,[4],3.9% (inactive)
same,GLP1 secretion stimulation,[5],-2.1% (inactive)
same,inhibition of viability,[6],-10.4% (inactive)
same,viability decrease (inhibition),[7],-2.9% (inactive)
same,viability decrease (inhibition),[8],-20.7% (inactive)
same,red/green cell ratio (normalised),[9],0.93 (inactive)
same,normalised cell number,[9]; [15],1.23
same,normalised cell number,[9]; [16],1.15
same,fold change,[10]; [17],0.914 (inactive) and 0.898 (inactive)
same,fold change,[10]; [18],1.08 and 0.519
same,cell count,[10]; [19],8680 and 8370
same,cell count,[10]; [20],9500 and 9310
same,z-score,[11]; [21],-0.258 (inactive)
same,z-score,[11]; [22],-0.124
same,remaining NAD,[12],10 nM (inactive)
CC1CCc2c(N3CCC(O)CC3)c(F)cc3c(=O)c(C(=O)O)cn1c23 (configuration not stated),parasite load remaining,[13],84.8% (inactive) and 5.38% (inactive)
same,viability,[13],88.5% and 76.5%
same,nuclear beta-catenin stimulation,[1]; at 10 µM,0% (inactive)
same,nuclear beta-catenin stimulation,"[1]; stimulation, at 2 µM",0.1%
same,insulin secretion stimulation,[2],1.15% (inactive)
same,viability decrease,[3],74.1% (active)
same,tube area decrease,[4],-22.8% (inactive)
same,GLP1 secretion stimulation,[5],4% (inactive)
same,inhibition of viability,[6],59% (active)
same,viability decrease (inhibition),[7],37.2% (inactive)
same,viability decrease (inhibition),[8],5.4% (inactive)
same,red/green cell ratio (normalised),[9],0.89 (inactive)
same,normalised cell number,[9]; [15],0.98
same,normalised cell number,[9]; [16],0.87
same,fold change,[10]; [17],0.9 (inactive) and 0.988 (inactive) and 0.927 (inactive)
same,fold change,[10]; [18],0.795 and 0.525 and 0.967
same,cell count,[10]; [19],8750 and 7880 and 9830
same,cell count,[10]; [20],9720 and 7980 and 10600
same,z-score,[11]; [21],-0.315 (inactive) and -0.705 (inactive) and 0.586 (inactive)
same,z-score,[11]; [22],-0.0888 and -0.895 and -0.392
same,remaining NAD,[12],10 nM (inactive)
CCC1NC(=O)c2cc(S(N)(=O)=O)c(Cl)cc2N1 (configuration not stated),survival,[14],5.17 (inactive)
same,parasite load remaining,[13],89.6% (inactive)
same,viability,[13],77.9%
same,nuclear beta-catenin stimulation,[1]; at 10 µM,1.2% (inactive)
same,nuclear beta-catenin stimulation,"[1]; stimulation, at 2 µM",2.9%
same,insulin secretion stimulation,[2],-1.7% (inactive)
same,viability decrease,[3],-8.4% (inactive)
same,tube area decrease,[4],2.1% (inactive)
same,GLP1 secretion stimulation,[5],8.6% (inactive)
same,inhibition of viability,[6],-5.7% (inactive)
same,viability decrease (inhibition),[7],-10.9% (active)
same,viability decrease (inhibition),[8],-14% (inactive)
same,red/green cell ratio (normalised),[9],0.98 (inactive)
same,normalised cell number,[9]; [15],1.22
same,normalised cell number,[9]; [16],1.2
same,fold change,[10]; [17],0.92 (inactive)
same,fold change,[10]; [18],0.404
same,cell count,[10]; [19],8110
same,cell count,[10]; [20],8810
same,z-score,[11]; [21],-1.3 (inactive)
same,z-score,[11]; [22],-1.37
same,remaining NAD,[12],10 nM (inactive)
